Screening data: PubChem BioAssay, National Center for Advancing Translational Sciences (NCATS)
AMA1 RON2 block = qHTS for Inhibitors of AMA1-RON; Towards Development of Antimalarial Drug Lead: Primary Screen | Plasmodium falciparum AMA1 (3D7) - RON2 peptide interaction | AlphaScreen AMA1-biotinylated RON2 peptide binding | Potency, µM (highest dose often 58.2 µM), usual class: inhibitors | 0.2% of 360,000 active; active = well fitted inhibition curve with a large enough effect; inconclusive = small, poorly fitted or top-dose-only effect; inactive = no such curve, though single readings can be large or run the other way; also: nearly all actives have a fitted effect of over 45% in size
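AMA1 (3D7) with his tag at 25 nM final met compounds first, then biotinylated RON2 peptide at 25 nM; detection used donor plus acceptor beads, 10 µg/mL apiece, read by AlphaScreen after 30 min at room temperature.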
Shiga toxin inh = A qHTS for Small Molecule Inhibitors of Shiga Toxin; Vero cells, Shiga toxin protein synthesis inhibition reporter; inhibition, % at 38.7 µM; 9.2% of 290,000 active; AID 2315, 2010; in the data active = inhibition mostly above about 28%, no sharp cut-off; inactive = mostly below about 43%
CHX counter = Cycloheximide Counterscreen for Small Molecule Inhibitors of Shiga Toxin; cell reporter, cycloheximide protein synthesis inhibition counterscreen; max response, %; 12% of 300,000 active; in the data active = max response mostly above about 13%, no sharp cut-off; inactive = mostly below about 14%; also: read at 38.3 µM for the half of the compounds with a filed dose
Marburg entry inh = qHTS for inhibitors of binding or entry into cells for Marburg Virus | Potency, µM (titrated, usually from 37.8 µM), usual class: inhibitors | Marburg virus pseudotyped entry inhibition, cell reporter | 1.8% of 300,000 active; calls by dose curve; tested in HEK293 cells
Lassa entry inh = qHTS for Inhibitors of binding or entry into cells for Lassa Virus; Lassa virus pseudotype entry inhibition, cell reporter; Potency, µM (highest dose often 37.9 µM), most hits filed as inhibitors; 1.2% of 300,000 active; calls by dose curve; tested in HEK293 cells; also: nearly all actives have a fitted effect of over 50% in size
Hits are given with their value; - = inactive; ? = inconclusive; . = no result shown. The entries come from a sample that favours hits as a whole.

SMILES | AMA1 RON2 block | Shiga toxin inh | CHX counter | Marburg entry inh | Lassa entry inh
CN1CCN(CCNC(=O)Cn2c(=O)c3cccn3c3ccc(F)cc32)CC1 | - | - | - | . | .
CN(C)S(=O)(=O)c1ccc(C(=O)Oc2ccccc2)cc1 | - | - | - | - | -
Cc1cc(C(=O)COc2ncnc3sccc23)c(C)n1C1CC1 | - | 92.4 | 48.8 | - | -
O=C(/C=C/c1ccc([N+](=O)[O-])cc1)Nc1ncc([N+](=O)[O-])s1 | - | 95 | 34 | 5.8µM | ?
COCCNC(=O)c1ccc2c3n(nc2c1)-c1ccc(Cl)cc1CO3 | - | 44.1 | 7.5 | . | .
CCCCOc1ccc(N(CC(=O)NC(C)(C)CC)C(=O)CCC(=O)Nc2ccccn2)cc1 | - | - | - | 8.91µM | ?
O=C(CCCN1CCOCC1)c1ccc2c(c1)OCCO2 | - | - | 32.4 | - | -
CC(=O)N(c1nnc(-c2ccc(C)cc2)s1)C1CCCC1 | - | 26 | 28 | ? | -
CCc1ccc(CNC(=O)c2cc3c(C)nc4ccccc4c3o2)cc1 | - | - | - | . | .
COC(=O)CCC(=O)Nc1nc(-c2ccccc2)cs1 | - | . | . | . | .
Cn1c(CCN2CCCCC2)nc2cc(NC(=O)Nc3ccccc3)ccc21 | - | - | - | - | -
COc1ccc(OC)c(-c2cc(C(=O)N3CCN(c4ncccn4)CC3)c3ccccc3n2)c1 | - | - | - | ? | ?
Cc1ccc(-c2cc(C(=O)NCCc3ccc(S(N)(=O)=O)cc3)c3ccccc3n2)cc1 | - | - | 17 | . | .
O=C(COc1ccc(Br)cc1)Nc1cccc2cccnc12 | . | . | . | . | -
CC(C)N(C)c1ncnc2c1ncn2[C@H]1CN(CCN2CCOCC2)C[C@@H](CO)O1 | - | . | . | . | .
CCc1nnc2c3cnn(-c4ccccc4)c3ncn12 | - | 67.1 | 27.7 | - | ?
Cc1ccc(C(=O)N/C(=C\c2ccco2)C(=O)NCCN2CCOCC2)cc1C | - | - | - | - | -
O=C1C(=Cc2cccc(Cl)c2)Cc2ccccc21 | - | . | . | . | .
Cc1ccc(CCC(=O)Nc2ccc(Br)cc2)o1 | - | - | 18 | . | .
CC(C)Cc1cc(C(=O)O)c2ccccc2n1 | - | . | . | - | -
CCCCN(CCCC)S(=O)(=O)c1ccc(NC(=O)c2c(-c3ccccc3)noc2C)cc1 | . | . | . | ? | -
COc1ccc(C)cc1NC(=O)CNc1ccccc1CN(C)C1CCCCC1 | - | - | - | 4.5µM | -
NS(=O)(=O)c1ccc(CCNc2ccccc2[N+](=O)[O-])cc1 | - | 77 | 36 | ? | -
CC(C)C(=O)Nc1ccc(C(=O)Nc2ccc(Br)cc2F)cc1 | - | - | - | ? | -
CC1=C(C(=O)OCCc2ccccc2)C(c2ccsc2)NC(=O)N1C (centres undefined) | - | - | - | - | ?
SMILES | AMA1 RON2 block | Shiga toxin inh | CHX counter | Marburg entry inh | Lassa entry inh
CCCCc1c(C)nc2cc(-c3ccco3)[nH]n2c1=O | - | 79 | 34 | - | -
CC(=O)N1N=C(c2cccs2)CC1c1ccc(Br)cc1 (centres undefined) | - | - | 32 | . | .
Cc1nn(C)cc1S(=O)(=O)N1CCN(c2ccccc2)CC1 | - | - | - | ? | -
CCOC(=O)c1ccccc1NC(=O)Cn1c(-c2nonc2N)nc2ccccc21 | - | - | - | 0.052µM | ?
Cc1ccc(CNC(=O)CN2NS(=O)(=O)c3ccccc3C2=O)cc1 | - | . | . | . | .
CCOc1cccc2cc(-c3csc(NC(=O)CCC(=O)NCCN4CCCCC4C)n3)c(=O)oc12 (centres undefined) | - | - | 39.8 | ? | ?
COC(=O)c1ccc(NC(=O)N2CCN(c3nnc(C)c4c(C)n(-c5ccccc5)nc34)CC2)cc1 | . | . | . | . | -
CCOC(=O)C(C)N1C(=O)S/C(=C/c2cc(C)n(-c3ccncc3)c2C)C1=O (centres undefined) | - | - | 17.8 | . | .
Cc1cccc(C)c1OCC(=O)Nc1ccc(NC(=O)c2ccco2)cc1 | - | - | - | - | -
O=C(N/N=C/c1cn(-c2cccs2)nc1-c1ccccc1)c1ccccc1O | - | 94 | 49 | 16µM | 13µM
Cc1nn(-c2ccccc2)c(C)c1/C=N/NC(=O)c1cc(C2CC2)[nH]n1 | - | - | 14 | ? | -
COc1ccccc1CNC(=O)CSC1=NCCS1 | - | - | 19.0 | - | -
Cc1ccc(S(=O)(=O)N2CCOCC2)cc1C(=O)N1c2ccccc2Sc2ccccc21 | - | - | - | ? | -
O=C(NCCCOc1cccc(CN2CCCCC2)c1)c1ccc(Cl)c(Cl)c1 | - | - | - | ? | ?
COC(=O)c1sccc1NC(=O)Cc1ccc(Br)cc1 | - | 31.8 | 26.5 | ? | ?
COc1cccc(/C=N/NC(=O)c2ccc([N+](=O)[O-])cc2Cl)c1O | - | - | 17.1 | ? | 14.6µM
CS(=O)(=O)NN1C(=O)c2ccccc2NC1c1cccc(O)c1 (centres undefined) | - | - | - | - | -
NS(=O)(=O)c1ccc(NC(=O)COC(=O)COc2ccc(Cl)cc2)cc1 | - | - | - | - | -
CCN(CC)c1ccc(/C=C/C(=O)C2C(=O)C=C(C)OC2=O)cc1 (centres undefined) | - | 99.9 | 25.7 | ? | ?
O=C(O)c1cc(Br)ccc1NN=C1CCCCC1 | - | - | 20.5 | - | -
COC(=O)[C@]1(C)N[C@H](CN(C)S(=O)(=O)c2ccc(-c3ccccc3)cc2)[C@@H]2C(=O)N(C)C(=O)[C@@H]21 | - | . | . | . | .
C[C@H]1COc2cc(N3CCC[C@H]3CO)ccc2S(=O)(=O)N1 | - | . | . | . | .
CC1(c2ccc(Cl)cc2)NC(=O)N(CC(=O)N2CCN(C(=O)c3cccs3)CC2)C1=O (centres undefined) | - | . | . | . | .
Cc1ccc(C2=NNC(=Nc3ccc(F)cc3)SC2)cc1 | - | 84 | 26 | ? | ?
CCOC(=O)CNC(=O)c1cc(-c2ccccn2)nc2c(C)c(Cl)ccc12 | - | - | - | 5.01µM | -
SMILES | AMA1 RON2 block | Shiga toxin inh | CHX counter | Marburg entry inh | Lassa entry inh
CCOc1ccc(NC2c3ccccc3C(=O)N2c2ccc(Cl)cn2)cc1 (centres undefined) | - | 68 | 11 | . | .
CCNC(=S)Nc1sc2c(c1C#N)CCC(C)C2 (centres undefined) | - | - | - | ? | -
Cc1ccc(CS/C(Nc2ccccc2C)=C(\C#N)C(=O)NCc2ccco2)c(C)c1 | - | 91 | 66 | ? | 3.7µM
COc1ccc(/C=C/C(=O)OCC(=O)Nc2cc3oc4ccccc4c3cc2OC)cc1 | . | - | - | . | .
CC[C@@]12C=C(C=Cc3ccccc3)[C@](CC)(C1)[C@H](c1ccccc1)CC2=O | . | . | . | - | .
CCC(C)(C)NC(=O)C(c1ccc(C)cc1)N(Cc1ccco1)C(=O)CCC(=O)Nc1nccs1 (centres undefined) | - | - | - | - | -
CCn1ccc(C(=O)Nc2cccc(Cl)c2)n1 | - | 105.7 | 35.5 | ? | -
O=C(NNC1=C(C(=O)C(F)(F)F)CCC1)c1cccc(Cl)c1 | - | 85 | 28 | - | -
CSc1nc(-c2ccc(Cl)cc2)nn1C(=O)c1ccco1 | - | 64.9 | 61.8 | - | -
Oc1ccc(CCNc2c3ccccc3nc3ccccc23)cc1O | ? | . | - | 10µM | ?
NC(=O)c1ccsc1NC(=O)c1coc2ccccc2c1=O | - | 104 | 24 | - | -
Cc1nc(C2COc3ccccc3O2)sc1C(=O)O (centres undefined) | - | 70.7 | 13.1 | - | -
Cc1sc(NC(=S)NC(=O)CCc2ccccc2)c(C(N)=O)c1C | - | - | - | ? | ?
COc1cc(NC(=O)C2CCN(S(=O)(=O)c3ccc4c(c3)oc(=O)n4C)CC2)cc(OC)c1 | . | . | . | - | -
Fc1ccc(/C=N/NC(=S)Nc2cccnc2)cc1 | - | - | 27.1 | - | -
COc1ccc(C2CC(c3ccc(OC)cc3O)=NN2C(=O)c2ccccc2)cc1 (centres undefined) | - | - | - | ? | ?
